# Test results: PubChem BioAssay AID488890 (Southern Research Specialized Biocontainment Screening …, 2010)
# Screen size: about 320,000 compounds; about 1,300 (0.41%) were called active. Another 3% or so got no clear call; they are omitted. No rule for the calls is given here. Not all results are given here. Entries with a potency or affinity are not part of this list.
# Assay: growth inhibition of non-replicating M. tuberculosis (AID 488890);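 also: plate controls were DMSO cells for no effect and high antibiotic wells for full effect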
# Conditions: Mycobacterium tuberculosis non-replicating, at 25 µM, stronger effect = higher value
row,Structure (SMILES),inhibition [%]
1,CC(=O)Nc1nnc(SCC(=O)NCc2ccc3c(c2)OCO3)s1,-14.9
2,Cc1ccc(C(=O)NCc2ccc3c(c2)OCO3)cc1Cl,45.9
3,Cc1ccc(CS(=O)(=O)CCC(=O)N2CCC3(CC2)OCCO3)cc1,-11.2
4,Cc1ccc(S(=O)(=O)Nc2ccccc2F)cc1C(=O)NCCCN1CCCC1=O,-4.79
5,CCOC(=O)c1c(S(=O)(=O)Nc2ccc(C)c(F)c2)c(C)n(C)c1C,-0.18
6,CC1(C)CC(=O)C(C2=NC3(CCCCCC3)Cc3ccccc32)=C(O)C1,-2.29
7,CS(=O)(=O)N1CCC(C(=O)Nc2cc(Cl)ccc2Cl)CC1,-6.65
8,CC(C)c1cc(C(=O)N2CCN(C(c3ccccc3)c3ccccc3)CC2)no1,21.3
9,NC(=O)[C@@H]1CC2(CC(c3cccc(NC(=O)CC(c4ccccc4)c4ccccc4)c3)=NO2)CN1C(=O)[C@@H]1CCC(=O)N1 (stereo not given in full),14.1
10,CCc1nnc(NC(=O)C2Cc3ccccc3CN2S(=O)(=O)CC)s1 (stereo not given),5.84
11,O=C(Nc1ccc(F)cc1)c1ccc2c(=O)n3c(nc2c1)CCCCC3,21.9
12,CCOc1ccc(NC(=O)c2ccc3c(=O)n4c(nc3c2)CCCCC4)cc1,20.7
13,CC(OC(=O)c1ccc2c(=O)n3c(nc2c1)CCCCC3)C(=O)Nc1ncc(Cl)cc1Cl (stereo not given),29.8
14,O=C(NNC(=O)c1ccc2c(=O)n3c(nc2c1)CCC3)c1ccc(F)cc1,-18.9
15,CCOc1ccc(CCNC(=O)c2ccc3c(=O)n4c(nc3c2)CCCCC4)cc1,51
16,CC(OC(=O)c1ccc2c(=O)n3c(nc2c1)CCCCC3)C(=O)Nc1ccc(F)cc1Cl (stereo not given),2.57
17,CNS(=O)(=O)c1cccc(C(=O)OCC(=O)N2c3ccccc3CC2C)c1 (stereo not given),-1.88
18,Fc1ccc(-c2n[nH]c(=S)c3ccccc23)cc1,15.8
19,CCOc1ccc(NC(=O)Nc2ccc3c(c2)CCC3)cc1,-9.82
20,Cc1cc(F)ccc1Oc1cc(NN2CCCCC2)c([N+](=O)[O-])cc1[N+](=O)[O-],8.26
21,CC(Oc1ccc(S(=O)(=O)N2CCCC2)cc1[N+](=O)[O-])C(=O)NC1(C#N)CCCCC1 (stereo not given),9.55
22,COc1cccc(CNC(=O)C2CCN(c3cnccn3)CC2)c1,-3.9

row,Structure (SMILES),inhibition [%]
1,O=C1NC(=O)N(CCc2ccc(F)cc2)C(=O)/C1=C/c1cccs1,2.97
2,O=C1NC(=O)N(CCc2ccc(F)cc2)C(=O)/C1=C/c1ccco1,22.4
3,O=C(c1ccccc1NS(=O)(=O)c1cccs1)N1CCOCC1,6.22
4,CCCCn1nnc(NC(=O)COc2cc(C)ccc2C(C)C)n1,64
5,Cc1cccc(OCC(=O)Nc2nonc2NC(=O)COc2cccc(C)c2)c1,48
6,CCCn1nnc(NC(=O)COc2ccccc2Cl)n1,67.3
7,Cc1cc(OCC(=O)Nc2ncn[nH]2)ccc1Cl,30.6
8,Cc1cccc(N2CC(C(=O)Nc3ccc4c(c3)OCCO4)CC2=O)c1C (stereo not given),-5.78
9,CCc1cc2c(=O)c(-c3nc(C)cs3)coc2cc1O,13.5
10,COCCNC(=O)C1CCC(=O)N1S(=O)(=O)c1ccc(C)cc1 (stereo not given),1.96
11,Cc1[nH]n(-c2ccccc2)c(=O)c1C=Nc1cccc2cccnc12,33.6
12,Cc1[nH]n(-c2ccccc2)c(=O)c1C=Nc1cccc(F)c1,5.36
13,O=C(Cc1ccccc1F)N1CCN(CC(=O)N2CCCC2)CC1,8.24
14,CCOC(=O)CSc1nnc(CCc2nc3ccccc3[nH]2)n1C,-4.77
15,Cc1ccc(C(=O)c2coc3ccc(OCC(=O)O)cc23)cc1,-4.9
16,COc1ccc2occ(C(=O)c3ccccc3)c2c1,3.51
17,CNC(=S)NNC(=O)c1cn(C)nc1C,-3
18,CCn1ccc(C(=O)NCCCN2CCCC2=O)n1,5.42
19,Cc1c([N+](=O)[O-])c([N+](=O)[O-])nn1CC(=O)N1CCOCC1,1.03
20,O=C(O)C1C2C=CC(CC2)C1C(=O)O (stereo not given),1.2
21,O=C(C[C@@H]1C/C=C\CCCC(=O)OC[C@@H]2CCCN2C1=O)N[C@@H](CO)Cc1ccccc1,0.26
22,Cc1ccc2nsnc2c1NC(=O)c1ccc([N+](=O)[O-])o1,75.4

row,Structure (SMILES),inhibition [%]
1,O=C(Nc1nnc(-c2ccco2)o1)c1ccc(S(=O)(=O)N2CCCC2)cc1,25.6
2,Cc1ccc(NC(=O)c2ccco2)cc1C,60.8
3,CS(=O)(=O)c1ccccc1-c1nnc(NC(=O)c2ccco2)o1,38.6
4,CS(=O)(=O)c1ccccc1-c1nnc(NC(=O)c2ccc(S(=O)(=O)N3CCCC3)cc2)o1,-2
5,Cc1ccc(C)c(-c2nnc(NC(=O)CCS(=O)(=O)c3ccc(F)cc3)o2)c1,41.4
6,CS(=O)(=O)c1ccc(-c2nnc(NC(=O)c3ccco3)o2)cc1,43.1
7,Cc1ccc(O)c(NC(=O)c2ccco2)c1,15.1
8,Cc1nc(-c2ccc(NC(=O)C(C)(C)C)cc2)c(-c2ccccc2)o1,-0.61
9,Nc1cccc(C(=O)OCC(=O)NC2CCCc3ccccc32)c1 (stereo not given),6.1
10,O=C1c2ccccc2C(=O)N1CCOc1cccc(Br)c1,53.6
11,CCCCCC(=O)N/N=C(\C)c1ccc(NC(=O)c2ccco2)cc1,10.3
12,CCNC(=O)C(=O)Nc1ccc(OC)c(Cl)c1,-0.29
13,COc1ccc(Cc2nc3ccc(C(=O)N4C[C@@H](C)O[C@@H](C)C4)cc3o2)cc1OC,17.8
14,c1ccc(-c2nn3c(C4CCCCC4)nnc3s2)nc1,9
15,Cc1nc(N2CCN(Cc3ccccc3)CC2)nc2c1C(=O)CC(c1ccco1)C2 (stereo not given),3.19
16,COc1cccc(-c2cccc(NC(=O)C3CCN(Cc4cccc(C)n4)CC3)c2)c1,5.93
17,CCc1ccc(NC(=S)N2CCN(C)CC2)cc1,-4.9
18,COc1ccc([N+](=O)[O-])cc1NC(=O)CCCOc1ccccc1,12.4
19,Cc1ccc(C(=O)Nc2ccc(Oc3cccc(C(F)(F)F)c3)nc2)cc1,-15.4
20,Cc1ccc(-c2nnc(-c3ccc(NC(=O)c4ccco4)cc3)o2)cc1,-12.3
21,COc1cc(-c2nnc(NC(=O)c3ccco3)o2)cc(OC)c1OC,12.9
22,COc1ccc(CN2C(=O)c3ccccc3C2OC)cc1 (stereo not given),43.5

row,Structure (SMILES),inhibition [%]
1,O=C(NCc1ccccc1)c1nc(-c2cccs2)no1,15.8
2,COc1ccc(CCNC(=O)c2nc(-c3cccs3)no2)cc1OC,62.8
3,CC(=O)c1ccccc1Oc1cc(NN2CCCCC2)c([N+](=O)[O-])cc1[N+](=O)[O-],30.5
4,Cc1ccc(S(=O)(=O)N2CCCC2C(=O)NC2CCCCC2)cc1 (stereo not given),13.2
5,Nc1ccc(C#Cc2ccc3c(=O)c4ccccc4oc3c2)cc1,11.2
6,Nc1ccc2oc3ccccc3c2c1,68.5
7,Cc1sc(NC(=O)c2oc3ccccc3c2C)c(C#N)c1C,0.16
8,NS(=O)(=O)c1ccc(CCNCc2cc(Br)ccc2OCc2ccccc2)cc1,36
9,CCOc1ccc(N(C(=O)c2ccc(S(=O)(=O)N3CCCC3)cc2)C2C=CS(=O)(=O)C2)cc1 (stereo not given),2.41
10,CCN(CCn1cccn1)Cc1cn[nH]c1-c1ccc(-c2ccccc2)cc1,23
11,O=C(CNCc1ccccc1)NC1C2CC3CC(C2)CC1C3 (stereo not given),7.24
12,CCCC(=O)NC1C2CC3CC(C2)CC1C3 (stereo not given),66.5
13,Cc1ccc(S(=O)(=O)N2CCC(C(=O)NC3CC(C)(C)NC(C)(C)C3)CC2)cc1,-9.46
14,O=C(CC1SC(N2CCCCC2)=NC1=O)Nc1cccc(C(=O)O)c1 (stereo not given),-10.1
15,CC(=O)OCCNc1cc(SC(C)C)c2nonc2c1[N+](=O)[O-],65.7
16,CCCSc1cc(NCCOC(C)=O)c([N+](=O)[O-])c2nonc12,74.5
17,Cn1ccnc1Sc1cc(NCCCO)c([N+](=O)[O-])c2nonc12,77.2
18,O=[N+]([O-])c1c(NCCCO)cc(SCc2ccco2)c2nonc12,70.1
19,COC(=O)CCSc1cc(NCCOC(C)=O)c([N+](=O)[O-])c2nonc12,72.4
20,CC(=O)OCCCNc1cc(Sc2nc3ccccc3s2)c2nonc2c1[N+](=O)[O-],7.19
21,Cc1cc2c(C)c(C)c(=O)[nH]c2cc1N,6.16
22,Cc1occc1C(=O)NNC(=O)NC12CC3CC(CC(C3)C1)C2,1.27

row,Structure (SMILES),inhibition [%]
1,O=C(NCc1ccccn1)c1cccc(S(=O)(=O)N2CCCCC2)c1,-1.8
2,COc1ccc(C(=O)NNC(=O)CCC(=O)NNC(=O)c2ccc(OC)cc2)cc1,8.31
3,CCNc1nc(NCC)n2c(SCc3nc4ccccc4c(=O)[nH]3)nnc2n1,48.6
4,Cn1c(=O)c(Oc2cc(Cl)cc(Cl)c2)nc2ccccc21,5.56
5,Cc1ccc(N)cc1NC(=O)CN1CCOCC1,6.66
6,CCOCCCNC(=O)C1CC(=O)N(C2CCCC2)C1 (stereo not given),-5.49
7,CSc1ncccc1C(=O)OCC(=O)N1CCCC1,39.6
8,COc1cccc(C(=O)COC(=O)c2ccc(NC(C)=O)cc2)c1,61.7
9,CCN(CC)S(=O)(=O)c1cc(C(=O)N=c2sccn2C)ccc1OC,20.4
10,O=[N+]([O-])c1cc(CN2CCCC2)c2cccnc2c1O,-4.52
11,CCOC(=O)N1CCN(Cc2ccccc2Cl)CC1,10.7
12,CN1CCN(Cc2cc(Cl)c3cccnc3c2OC(=O)c2cccs2)CC1,51
13,CCOC(=O)N1CCN(Cc2ccc(O)c3ncccc23)CC1,56.8
14,O=C(Oc1c(Cl)cc(Cl)c2cccnc12)N1CCOCC1,2.11
15,OCCN1CCN(Cc2cc(Cl)c3cccnc3c2O)CC1,66
16,COCCCNC(=O)c1ccc2c(c1)ncn2-c1ccc(C)cc1C,5.06
17,Cc1ccc(NC(=O)CN2C(=O)NC3(CCCC3)C2=O)nc1,-25.1
18,COc1ccccc1OCC(=O)/C=C1/N(C)c2ccccc2C1(C)C,17.5
19,NS(=O)(=O)c1ccc(CCNC(=O)C2COc3ccccc3O2)cc1 (stereo not given),7.64
20,COc1ccc(CCN2C(=O)CC(N3CCN(S(=O)(=O)c4ccccc4)CC3)C2=O)cc1OC (stereo not given),13.8
21,CCC(C)[C@H](NC(=O)c1cc2cc(Cl)ccc2n1C)C(=O)N1CCC(C(=O)O)CC1 (stereo not given in full),0.12
22,COc1cccc(CNC(=O)CN2CCC(c3nc4ccc(C)cc4[nH]3)CC2)c1,6.15
